# Source: the supplement of paper PMC9694430
# Where a name gives a salt, the structure may show the parent alone.
# Test system: T1, LOC_OS04G38480-cb003
# T1 sequence (whole entry): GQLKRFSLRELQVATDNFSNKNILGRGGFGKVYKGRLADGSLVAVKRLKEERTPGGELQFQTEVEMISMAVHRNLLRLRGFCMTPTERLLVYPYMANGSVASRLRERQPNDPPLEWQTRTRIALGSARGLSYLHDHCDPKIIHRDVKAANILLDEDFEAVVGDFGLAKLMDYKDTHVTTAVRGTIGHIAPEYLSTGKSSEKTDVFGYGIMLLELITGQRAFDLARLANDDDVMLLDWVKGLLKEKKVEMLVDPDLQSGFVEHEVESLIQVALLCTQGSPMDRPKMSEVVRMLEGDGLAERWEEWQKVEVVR
# Test: thermal shift delta Tm vs DMSO control; higher = stronger stabilization (binding)
# Details: 12.5 µM; protein concentration 2 µM
# In short: (§1)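 Rice kinase domain constructs were expressed in E. coli, purified, and tested by differential scanning fluorimetry with compound added in DMSO. Each well of a 96-well plate held 19.5 μl of 2 μM kinase in 100 mM potassium phosphate pH 7.5, 150 mM NaCl, 10% glycerol and 5 × SYPRO Orange, and fluorescence was read from 25°C to 95°C at 0.05°C/s. The melting temperature shift is the mean of triplicates, taken against protein with DMSO alone after Boltzmann fitting.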
row,SMILES,thermal shift delta Tm
1,CN1CCN(Cc2ccc(NC(=O)Nc3ccc(Oc4ccnc(N)n4)cc3)cc2C(F)(F)F)CC1,2.07 °C
2,O=C(NOCCO)c1ccc2cncn2c1Nc1ccc(I)cc1F,-1.85 °C
3,CCCCCCCCCCCCc1ccc(S(=O)(=O)Nc2nncs2)cc1,0.58 °C

# Test system: T2, LOC_OS04G41100-cb001
# T2 sequence (whole entry): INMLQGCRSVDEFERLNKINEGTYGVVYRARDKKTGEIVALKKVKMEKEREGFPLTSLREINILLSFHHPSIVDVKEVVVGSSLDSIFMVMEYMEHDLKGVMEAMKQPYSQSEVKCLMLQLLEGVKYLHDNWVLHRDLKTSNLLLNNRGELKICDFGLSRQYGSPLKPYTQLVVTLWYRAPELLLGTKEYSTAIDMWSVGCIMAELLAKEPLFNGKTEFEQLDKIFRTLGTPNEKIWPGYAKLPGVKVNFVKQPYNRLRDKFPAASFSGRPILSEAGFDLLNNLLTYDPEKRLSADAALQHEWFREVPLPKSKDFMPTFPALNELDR
# Test: as above
# Details: 12.5 µM; protein concentration 2 µM
# In short: as §1
row,SMILES,thermal shift delta Tm
1,CC(C)(C)c1cnc(CSc2cnc(NC(=O)C3CCNCC3)s2)o1,10.7 °C
2,CN(C)C/C=C/C(=O)Nc1cc2c(Nc3ccc(F)c(Cl)c3)ncnc2cc1O[C@H]1CCOC1 [Afatinib (BIBW2992) Dimaleate],0.45 °C
3,O=C1c2c(O)cc(O)cc2OC(c2ccc(O)c(O)c2)C1O (stereo not given) [Taxifolin (Dihydroquercetin)],0.5 °C
4,CCN(CC)CCNC(=O)c1c(C)[nH]c(/C=C2\C(=O)Nc3ccc(F)cc32)c1C [Sunitinib Malate],0.97 °C
5,COc1cc(Nc2ncc(F)c(Nc3ccc4c(n3)N(COP(=O)(O)O)C(=O)C(C)(C)O4)n2)cc(OC)c1OC [Fostamatinib (R788)],0.47 °C
6,CC(C)(C)c1nc(-c2ccc(NC(=O)Nc3cccc(C(F)(F)F)c3)c3ccccc23)c2c(N)nccn12 [kira6],-0.01 °C
7,CNC(=O)c1cc(Oc2ccc(NC(=O)Nc3ccc(Cl)c(C(F)(F)F)c3)cc2)ccn1 [Sorafenib Tosylate],1.53 °C
8,CC(=O)Nc1nc(C)c(-c2ccc(Cl)c(S(=O)(=O)NCCO)c2)s1,0.77 °C
9,CCc1nc(-c2cccc(C)c2)c(-c2ccnc(NC(=O)c3ccccc3)c2)s1,0.61 °C
10,C[C@@]1(C(=O)Nc2ccc(F)nc2)CCCN1c1nc(Nc2cc(C3CC3)n[nH]2)c2cccn2n1,0.62 °C
11,COc1ccc(Cl)cc1NC(=O)Nc1cc(C)nc2ccccc12,0.36 °C
12,C=CC(=O)Nc1cccc(Nc2nc(Nc3ccc(OCCOC)cc3)ncc2F)c1,1 °C
13,CC(C)c1c2cc(-c3ccnc(NC4CCC(NC5CCOCC5)CC4)n3)ccc2nn1C (stereo not given),6.52 °C
14,C[C@H]1CNC(=O)c2cnn3ccc(nc23)N[C@H](C)c2cc(F)ccc2O1,0.09 °C
15,Cn1cc(-c2ccc3c(c2)CCN3C(=O)Cc2cccc(C(F)(F)F)c2)c2c(N)ncnc21,1.28 °C
16,Cn1c(=O)c(F)c(Nc2ccc(I)cc2F)c2c(=O)n(C[C@@H](O)CO)cnc21,0.43 °C

row,SMILES,thermal shift delta Tm
1,CNC(=O)c1cccc(-c2ccc3c(N4CCOC[C@@H]4C)nc(N4CCOC[C@@H]4C)nc3n2)c1 [Vistusertib (AZD2014)],0.11 °C
2,Cc1nc(Nc2cnn(C3CCNCC3)c2)nc2c1N(C)C(=O)c1cc3ccccc3cc1N2C,0.38 °C
3,COc1cc2/c(=N/c3ccc(Br)cc3F)nc[nH]c2cc1OCC1CCN(C)CC1 [Vandetanib (ZD6474)],0.73 °C
4,CCn1c(C(=O)N(C2CC2)C2CC2)cc2c3c(ncn3C)c(Nc3cc(C)n(C)n3)nc21,0.58 °C
5,OCCn1cc(-c2cnc3nnn(Cc4ccc5ncccc5c4)c3n2)cn1,0.57 °C
6,N#CC[C@H](C1CCCC1)n1cc(-c2ncnc3[nH]ccc23)cn1,0.66 °C
7,CCn1nc(C2CCN(C(=O)CCO)CC2)nc1-c1cnc(N)c(-c2nnc(C(C)(C)C)o2)n1,0.3 °C
8,CC(C)(C)c1cc(NC(=O)Nc2ccc(Oc3ccnc4[nH]c(=O)cnc34)cc2F)n(-c2ccccc2)n1,7.51 °C
9,CO[C@H]1CC[C@H](N2C(=O)CNc3ncc(-c4ccc(C(C)(C)O)nc4)nc32)CC1,0.08 °C
10,CC[C@@H]1C(=O)N(C)c2cnc(Nc3ccc(C(=O)N[C@H]4CC[C@H](N5CCN(CC6CC6)CC5)CC4)cc3OC)nc2N1C(C)C [Volasertib (BI 6727)],0.24 °C
11,COc1ccc2c(c1)[C@]1(C[C@H]1c1ccc3c(/C=C/c4ccc(CN5C[C@@H](C)O[C@@H](C)C5)cc4)n[nH]c3c1)C(=O)N2,0.19 °C
12,O=C(Nc1nc2cccc(-c3ccc(CN4CCS(=O)(=O)CC4)cc3)n2n1)C1CC1 [Filgotinib (GLPG0634)],0.6 °C
13,CCn1c(-c2nonc2N)nc2c(C#CC(C)(C)O)ncc(OC[C@H]3CCCNC3)c21,1.1 °C
14,Cc1cnc(Nc2ccc(OCCN3CCCC3)cc2)nc1Nc1cccc(S(=O)(=O)NC(C)(C)C)c1,0.68 °C
15,Cc1cc(Nc2cc(N3CCN(C)CC3)nc(/C=C/c3ccccc3)n2)n[nH]1 [ENMD-2076 L-(+)-Tartaric acid],1.89 °C
16,CC#CC(=O)N1CC[C@@H](n2c(=O)n(-c3ccc(Oc4ccccc4)cc3)c3c(N)ncnc32)C1 [ONO-4059 (GS-4059) hydrochloride],0.03 °C
